Data published in PubChem BioAssay (NCATS).
Where “and” joins values, the source holds several entries; their conditions need not be identical. Equal entries are not always repeated. Records with an inconclusive call do not appear. Calls of active or inactive are those of the source. Calls follow the shape of the dose curve; as a rule, active = well fitted curve in the direction sought with a large enough effect; inconclusive = small, poorly fitted or top-dose-only effect, or another doubt; inactive = no such curve, though single readings can be large; an effect the other way counts as inactive or inconclusive.

Assays:
[1] = qHTS of pediatric cancer cell lines to identify multiple opportunities for drug repurposing: Primary screen for Rh18 cells (AID 1347102); also: nearly all actives have a fitted effect of over 65% in size; also: potency is read from the fitted curve at half-maximal effect
Outline: (§1)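 Cells (500-1,000/well) in growth media were settled 5 h at 37 degrees C, then given compounds for 48 h. Viability was read as CellTiter-Glo luminescence. Primary runs used MIPE at 11 points (0.78 nM-46 µM) and NPC at 8 points (0.59 nM-46 µM); follow-ups used 11 points.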

[2] = qHTS of pediatric cancer cell lines to identify multiple opportunities for drug repurposing: Primary screen for RD cells (AID 1347104); also: nearly all actives have a fitted effect of over 55% in size; also: potency is read from the fitted curve at half-maximal effect
Outline: (§2)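 CRCs from 8- or 11-point titrations (lowest final 0.59 nM NPC, 0.78 nM MIPE). Cell viability: CellTiter-Glo after 48 h incubation, 15 min room-temperature development, luminescence imaging.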

[3] = qHTS of pediatric cancer cell lines to identify multiple opportunities for drug repurposing: Primary screen for control Hh wild type fibroblast cells (AID 1347106);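 also: series mostly up to about 46 µM; a drop in luminescence marks cytotoxicity and a rise apparent proliferation; nearly all actives have a fitted effect of over 55% in size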
Outline: as §1

[4] = qHTS of pediatric cancer cell lines to identify multiple opportunities for drug repurposing: Primary screen for Rh30 cells (AID 1347107); also: nearly all actives have a fitted effect of over 75% in size; also: potency is read from the fitted curve at half-maximal effect
Outline: as §1

[5] = qHTS of pediatric cancer cell lines to identify multiple opportunities for drug repurposing: Primary screen for MG 63 (6-TG R) cells (AID 1347105); also: nearly all actives have a fitted effect of over 50% in size; also: potency is read from the fitted curve at half-maximal effect
Outline: as §2

[6] = qHTS of pediatric cancer cell lines to identify multiple opportunities for drug repurposing: Primary screen for OHS-50 cells (AID 1347103); also: nearly all actives have a fitted effect of over 40% in size; also: potency is read from the fitted curve at half-maximal effect
Outline: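 Cells (500-1,000/well) rested 5 h, then received compounds for 48 h; metabolically active cells were measured by CellTiter-Glo luminescence. Final concentrations spanned up to 46 µM (MIPE, 11-point) or 0.59 nM-46 µM (NPC, 8-point) in primary screens, 11-point in follow-ups.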

[7] = qHTS of pediatric cancer cell lines to identify multiple opportunities for drug repurposing: Primary screen for Rh41 cells (AID 1347108); also: nearly all actives have a fitted effect of over 70% in size; also: potency is read from the fitted curve at half-maximal effect
Outline: as §2

[8] = qHTS of pediatric cancer cell lines to identify multiple opportunities for drug repurposing: Confirmatory screen for NB1643 cells (AID 1347109); also: potency is read from the fitted curve at half-maximal effect; nearly all actives have a fitted effect of over 45% in size
Outline: as §1

[9] = qHTS of pediatric cancer cell lines to identify multiple opportunities for drug repurposing: Confirmatory screen for A673 cells (AID 1347110);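 also: potency is read from the fitted curve at half-maximal effect; cells exposed to compound for 48 h before the viability read; nearly all actives have a fitted effect of over 65% in size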
Outline: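 Viability was read as ATP luminescence (CellTiter-Glo) after 48 h of compound exposure at 37 C in A673 cells seeded at 500-1,000/well. Titrations reached 46 uM final, with 11 points in the confirmatory screen. Concentration-response curves were fitted directly.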

[10] = qHTS of pediatric cancer cell lines to identify multiple opportunities for drug repurposing: Confirmatory screen for SK-N-MC cells (AID 1347111);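 also: potency is read from the fitted curve at half-maximal effect; cells exposed to compound for 48 h before the readout; nearly all actives have a fitted effect of over 70% in size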
Outline: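 Metabolically active cells were quantified by ATP-dependent luminescence (CellTiter-Glo, 15 min at room temperature) following 48 h treatment. Cells had been plated at 500-1,000 per well and settled for 5 h beforehand.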

[11] = qHTS of pediatric cancer cell lines to identify multiple opportunities for drug repurposing: Confirmatory screen for BT-37 cells (AID 1347117); also: potency is read from the fitted curve at half-maximal effect; nearly all actives have a fitted effect of over 55% in size
Outline: as §1

[12] = qHTS of pediatric cancer cell lines to identify multiple opportunities for drug repurposing: Confirmatory screen for TC32 cells (AID 1347118);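 also: potency is read from the fitted curve at half-maximal effect; cells exposed to compound for 48 h before the read; nearly all actives have a fitted effect of over 65% in size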
Outline: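 Luminescent CellTiter-Glo read-out of metabolically active TC32 cells after 48 h compound exposure. Primary: MIPE 11-point, 0.78 nM–46 µM; NPC 8-point, 0.59 nM–46 µM. Confirmatory: 11-point dilutions.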

[13] = qHTS of pediatric cancer cell lines to identify multiple opportunities for drug repurposing: Confirmatory screen for MG 63 (6-TG R) cells (AID 1347119); also: potency is read from the fitted curve at half-maximal effect; nearly all actives have a fitted effect of over 55% in size
Outline: as §1

[14] = qHTS of pediatric cancer cell lines to identify multiple opportunities for drug repurposing: Confirmatory screen for control Hh wild type fibroblast cells (AID 1347121); also: nearly all actives have a fitted effect of over 70% in size
Outline: as §1

[15] = qHTS of pediatric cancer cell lines to identify multiple opportunities for drug repurposing: Confirmatory screen for LAN-5 cells (AID 1347113); also: potency is read from the fitted curve at half-maximal effect; nearly all actives have a fitted effect of over 65% in size
Outline: as §1

[16] = qHTS of pediatric cancer cell lines to identify multiple opportunities for drug repurposing: Confirmatory screen for NB-EBc1 cells (AID 1347115);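 also: cells exposed to compound for 48 h before the viability read; nearly all actives have a fitted effect of over 45% in size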; also: potency is read from the fitted curve at half-maximal effect
Outline: as §1

[17] = qHTS of pediatric cancer cell lines to identify multiple opportunities for drug repurposing: Confirmatory screen for SJ-GBM2 cells (AID 1347116); also: potency is read from the fitted curve at half-maximal effect; nearly all actives have a fitted effect of over 60% in size
Outline: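 Viability measured as metabolically active cells via CellTiter-Glo luminescence following 48 hours of compound exposure, 11-point dilutions in confirmatory testing. 500-1,000 cells/well plated 5 hours before dosing; controls were DMSO and 2.3 µM bortezomib.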

[18] = qHTS of pediatric cancer cell lines to identify multiple opportunities for drug repurposing: Confirmatory screen for Rh41 cells (AID 1347123); also: potency is read from the fitted curve at half-maximal effect; nearly all actives have a fitted effect of over 60% in size
Outline: as §1

[19] = qHTS of pediatric cancer cell lines to identify multiple opportunities for drug repurposing: Confirmatory screen for BT-12 cells (AID 1347112); also: nearly all actives have a fitted effect of over 55% in size
Outline: as §1

[20] = qHTS of pediatric cancer cell lines to identify multiple opportunities for drug repurposing: Confirmatory screen for U-2 OS cells (AID 1347122)
Outline: as §1

Measured: Potency

CCn1c(-c2nonc2N)nc2c(C#CC(C)(C)O)ncc(OC[C@H]3CCCNC3)c21
active: [2] 23.5 µM
inactive: [1] | [3] | [4]

CN[C@@H](C)C(=O)N[C@H]1CCCC[C@H]2CC[C@@H](C(=O)N[C@@H](c3ccccc3)c3cn(CCCCc4ccc(CCCCn5cc([C@@H](NC(=O)[C@@H]6CC[C@@H]7CCCC[C@H](NC(=O)[C@H](C)NC)C(=O)N76)c6ccccc6)nn5)cc4)nn3)N2C1=O
active: [1] 14.8 µM
inactive: [5] | [3]

Nc1nccc(-c2ccc3noc(-c4ccc(Cl)cc4)c3c2)n1
inactive: [1] | [2] | [5] | [4]

CCc1cc(Nc2nccc(-c3c(-c4ccc(OC)c(C(=O)Nc5c(F)cccc5F)c4)nc4ccccn34)n2)c(OC)cc1N1CCC(N2CCN(S(C)(=O)=O)CC2)CC1
inactive: [1]
active: [5] 18.7 µM

CS(=O)(=O)c1cccc(CNc2nc(Nc3ccc4c(c3)CCC(=O)N4)ncc2C(F)(F)F)c1
active: [6] 6.11 µM | [2] 16.6 µM | [5] 11.8 µM
inactive: [3]

CN(C)c1ccc(Nc2nc(N)n(C(=O)c3c(F)cccc3F)n2)cc1
inactive: [1] | [3] | [4] | [7]
active: [5] 18.7 µM

CCOC(=O)N1CCC(=C2c3ccc(Cl)cc3CCc3cccnc32)CC1
inactive: [3]
active: [6] 24.3 µM and 21.9 µM | [2] 29.9 µM | [5] 13.3 µM

CCCCCCCc1ccc(CCc2cccc(O)c2C(=O)O)cc1
inactive: [1] | [3]

CC(C)NCC(O)COc1ccc(COCCOC(C)C)cc1 (stereo not given)
inactive: [6] | [2] | [5] | [3] | [4]

CC[C@@H](C)[C@H](NC(=O)[C@H](CC1CCCCC1)NC(=O)c1ccno1)C(=O)N1CCC2(CCc3ccccc32)CC1
active: [6] 17.2 µM
inactive: [5] | [3]

CNC(=O)c1ccc(C)c(-n2c(C)cc(OCc3ccc(F)cc3F)c(Br)c2=O)c1
inactive: [2] | [3]
active: [6] 24.3 µM

CC[C@H](Nc1ncnc2nc[nH]c12)c1nc2cccc(F)c2c(=O)n1-c1ccccc1
inactive: [3]
active: [6] 6.85 µM | [5] 2.35 µM

OCCC#Cc1nc(-c2ccc(F)cc2)c(-c2ccncc2)n1CCCc1ccccc1
inactive: [3]
active: [6] 27.3 µM | [5] 29.6 µM

Clc1ccc(Nc2nnc(Cc3ccncc3)c3ccccc23)cc1
inactive: [2] | [3] | [4]
active: [6] 19.5 µM

CCOc1cc(N2CCC(O)CC2)ccc1Nc1ncc2c(n1)N(C)c1ccccc1C(=O)N2C
active: [6] 0.0432 µM | [2] 0.148 µM | [5] 3.72 µM | [7] 2.96 µM | [8] 16.5 µM | [9] 0.0465 µM | [10] 1.17 µM | [11] 7.37 µM | [12] 0.928 µM | [13] 4.14 µM
inactive: [3] | [14]

CCn1c(-c2nonc2N)nc2cnc(Oc3cccc(NC(=O)c4ccc(OCCN5CCOCC5)cc4)c3)cc21
active: [6] 15.3 µM
inactive: [5] | [3]

Oc1cccc(-c2nc(N3CCOCC3)c3oc4ncccc4c3n2)c1
active: [6] 0.444 µM | [2] 0.241 µM | [5] 0.0855 µM | [4] 13.6 µM | [8] 2.4 µM | [9] 1.85 µM | [10] 0.759 µM | [15] 0.537 µM | [16] 13.5 µM | [17] 2.93 µM | [11] 0.851 µM | [12] 0.427 µM | [13] 0.135 µM | [18] 0.522 µM

c1ccc([C@H]2CN3CCSC3=N2)cc1
inactive: [6] | [2] | [5] | [3] | [4] | [7]

N[C@@H]1CONC1=O
inactive: [6] | [2] | [5] | [3] | [4]

CCCS(=O)(=O)Nc1ccc(F)c(C(=O)c2c[nH]c3ncc(-c4ccc(Cl)cc4)cc23)c1F
active: [6] 6.85 µM | [2] 18.7 µM | [5] 14.8 µM | [9] 16.5 µM | [10] 23.3 µM | [12] 18.5 µM | [20] 23.3 µM | [18] 13.1 µM
inactive: [19] | [16] | [14]

S=C(NCc1ccc2c(c1)OCO2)N1CCN(c2ncnc3c2oc2ccccc23)CC1
active: [6] 1.98 µM
inactive: [5] | [3] | [4]

CC(C)(C)NCC(O)c1ccc(O)c(CO)c1 (stereo not given)
inactive: [6] | [2] | [5] | [3] | [7]

O=C(C1CC1)N1CC[C@@H](Cn2c(-c3ccc(-c4ccc5occc5c4)cc3)nc3cnccc32)C1
inactive: [6] | [2] | [5] | [3] | [4] | [7]
